# Data: PubChem BioAssay
# The source made the active and inactive calls.
# Key:
# [1] = tested on: Human papillomavirus type 1a protein E7 (residues 44-93); assay: small molecules binding HPV E7 44-93 – biochemical, small-molecule microarray, residues 44-93, 635 nm fluorescence, primary screen (AID 1108); conditions: fluorescence 635 nm, higher = more signal;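 further: E7 fragment applied at 1 µg/mL in TBST for 1 h at 4 C; score combines spot fluorescence with its signal to noise ratio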
# [2] = hepatitis C replication reporter changes, two-sided – Huh7 cells, luciferase reporter, HCV replication inhibitor project, primary screen (AID 1109); conditions: Huh7 HCV replicon luciferase reporter, 48 h; higher = more signal;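 further: huh7 hepatoma cells harbouring a luciferase neomycin HCV replicon reporter; luciferase luminescence as measure of HCV replicon replication; test concentration not given here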
# [3] = target: Left-right determination factor 2 (Homo sapiens) (UniProt O00292); assay: small molecules binding LEFTY2 protein – biochemical, small-molecule microarray, 635 nm fluorescence scan, primary screen (AID 1110); conditions: higher = more signal
# [4] = target: Calmodulin-1 (Homo sapiens) (UniProt P0DP23); assay: small molecules binding calmodulin-1 with EGTA – biochemical, small-molecule microarray, Cy5-labelled CALM1, profiling panel (AID 1111); conditions: Cy5-CALM1 binding fluorescence, higher = more signal;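 further: labelled calmodulin applied in Tris saline Tween buffer holding calcium plus EGTA and DTT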
# [5] = target: Calmodulin-1 (Homo sapiens) (UniProt P0DP23); assay: small molecules binding Ca-loaded calmodulin-1 – biochemical, small-molecule microarray, Cy5-labelled CALM1, plus calcium, artefact control for SMM control-protein annotation, profiling panel (AID 1112); conditions: Cy5-CALM1 binding fluorescence, higher = more signal;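 further: score merges spot fluorescence with signal to noise from triplicate slides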
# [6] = probe aWnt5a binding to arrayed compounds – biochemical, biotinylated probe, 635/667 nm fluorescence, primary screen (AID 1113); conditions: small-molecule microarray, higher = more signal;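 further: score merges 667 nm fluorescence intensity with signal-to-noise per printed feature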
# [7] = probe aShh binding to arrayed compounds – biochemical, biotinylated probe, 635/667 nm fluorescence, primary screen (AID 1114); conditions: small-molecule microarray, higher = more signal;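 further: probe is biotin-labelled aShh protein from a stem cell growth factor screen; measures binding of labelled protein to compounds printed on the slide; score merges feature fluorescence at 667 nm with signal-to-noise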
# [8] = probe aNog binding to arrayed compounds – biochemical, biotinylated probe, 635/667 nm fluorescence, primary screen (AID 1115); conditions: small-molecule microarray, higher = more signal;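 further: probe is biotinylated aNog protein used at 0.15 µg/mL for 1 h at 4 C; z-score combines 667 nm fluorescence of each spot with its signal to noise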
# [9] = target: Torsin-1A-interacting protein 1 (Homo sapiens) (UniProt Q5JTV8); assay: compound microarray binding of lysate hLAP1 – cell lysate, small-molecule microarray, COS7 lysate, 635/667 nm fluorescence, primary screen (AID 1116); conditions: 635 nm fluorescence, higher = more signal
# [10] = target: Alpha-bungarotoxin (Bungarus multicinctus) (UniProt P60615); assay: compounds binding labelled alpha-BTX control protein – biochemical, small-molecule microarray, Alexa647 label, 635/667 nm fluorescence, artefact control for SMM control protein annotation, profiling panel (AID 1117); conditions: alpha-BTX-A647 binding fluorescence, higher = more signal
# Albumin (Bos taurus) = Albumin (Bos taurus) (UniProt P02769); assay: compounds binding labelled BSA control protein – biochemical, small-molecule microarray, Alexa647 label, 635/667 nm fluorescence, artefact control for SMM control protein annotation, profiling panel (AID 1118); conditions: BSA-A647 binding, fluorescence 635 nm, higher = more signal;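 further: score merges 667 nm emission intensity and signal-to-noise per printed compound spot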
# [11] = probe aXIP binding to arrayed compounds – biochemical, NeuroSMM set, 635/667 nm fluorescence, primary screen (AID 1119); conditions: small-molecule microarray, higher = more signal, called active from +8 up or from −8 down;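 further: probe is the protein aXip251-270 applied at 1 µg/mL to compound-printed slides; binding of probe to printed compounds measured as 667 nm fluorescence plus signal to noise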
# [12] = probe aNOTCH3 binding on compound microarray – biochemical, small-molecule microarray, 635/667 nm fluorescence, primary screen (AID 1120); conditions: higher = more signal;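 further: probe is a biotin-tagged antibody raised against NOTCH3 rather than NOTCH3 protein; score merges spot fluorescence near 667 nm with spot signal to noise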
# [13] = probe aNOTCH2 binding on compound microarray – biochemical, small-molecule microarray, 635/667 nm fluorescence, primary screen (AID 1121); conditions: higher = more signal;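 further: score merges feature fluorescence read at 667 nm with its signal to noise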
# [14] = target: Carbonic anhydrase 2 (Homo sapiens) (UniProt P00918); assay: compounds binding carbonic anhydrase 2 – biochemical, small-molecule microarray, Alexa647-labelled CAII, profiling panel (AID 1122); conditions: CAII-A647 binding fluorescence, higher = more signal
# [15] = COS7 lysate on small-molecule microarray, probe aHis, 635 nm (AID 1123); conditions: COS7 cell lysate, fluorescence, higher = more signal;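 further: z-score combines 667nm fluorescence intensity with signal-to-noise per printed compound spot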
# [16] = probe aLAP1 signal on lysate-treated microarray – cell lysate, small-molecule microarray, COS7 lysate, primary screen (AID 1124); conditions: probe aLAP1, fluorescence, higher = more signal;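 further: lysate comes from COS7 cells expressing LAP1 and is applied at 0.3 µg/mL; score merges spot fluorescence near 667 nm with signal-to-noise over triplicate slides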
# Sam68 (KHDRBS1) = assay: compounds binding KHDRBS1 protein – biochemical, small-molecule microarray, 635 nm fluorescence, primary screen (AID 1125); conditions: higher = more signal;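 further: score merges 667 nm channel intensity with signal to noise over triplicate slides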
# [17] = tested on: Chordin-like protein 2 (CHRDL2); assay: compounds binding chordin-like 2 – biochemical, small-molecule microarray, 635 nm fluorescence, primary screen (AID 1126); conditions: fluorescence 635 nm, higher = more signal;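 further: printed compound slides probed with Chrdl2 protein at 4 µg/mL for 1 h at 4 C; score merges 667 nm emission intensity with signal to noise over three replicate slides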
# [18] = target: Concanavalin-A (Canavalia ensiformis) (UniProt P02866); assay: compounds binding concanavalin A lectin – biochemical, small-molecule microarray, Alexa647 label, 635 nm, artefact control for SMM control protein annotation, primary screen (AID 1127); conditions: ConA-A647 binding fluorescence, higher = more signal;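 further: z combines 667 nm emission intensity with signal-to-noise across three replicate slides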
# Chain of Concanavalin-A (Canavalia ensiformis) (P02866 whole entry, looked up): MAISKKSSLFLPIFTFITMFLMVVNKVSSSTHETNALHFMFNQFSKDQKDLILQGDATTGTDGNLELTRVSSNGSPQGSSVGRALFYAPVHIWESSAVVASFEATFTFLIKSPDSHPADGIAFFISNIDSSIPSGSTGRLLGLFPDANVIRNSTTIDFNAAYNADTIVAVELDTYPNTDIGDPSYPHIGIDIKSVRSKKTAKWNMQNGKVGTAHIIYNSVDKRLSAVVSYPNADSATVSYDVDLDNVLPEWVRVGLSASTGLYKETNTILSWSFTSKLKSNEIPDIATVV
# Chain of Torsin-1A-interacting protein 1 (Homo sapiens) (Q5JTV8 whole entry, looked up): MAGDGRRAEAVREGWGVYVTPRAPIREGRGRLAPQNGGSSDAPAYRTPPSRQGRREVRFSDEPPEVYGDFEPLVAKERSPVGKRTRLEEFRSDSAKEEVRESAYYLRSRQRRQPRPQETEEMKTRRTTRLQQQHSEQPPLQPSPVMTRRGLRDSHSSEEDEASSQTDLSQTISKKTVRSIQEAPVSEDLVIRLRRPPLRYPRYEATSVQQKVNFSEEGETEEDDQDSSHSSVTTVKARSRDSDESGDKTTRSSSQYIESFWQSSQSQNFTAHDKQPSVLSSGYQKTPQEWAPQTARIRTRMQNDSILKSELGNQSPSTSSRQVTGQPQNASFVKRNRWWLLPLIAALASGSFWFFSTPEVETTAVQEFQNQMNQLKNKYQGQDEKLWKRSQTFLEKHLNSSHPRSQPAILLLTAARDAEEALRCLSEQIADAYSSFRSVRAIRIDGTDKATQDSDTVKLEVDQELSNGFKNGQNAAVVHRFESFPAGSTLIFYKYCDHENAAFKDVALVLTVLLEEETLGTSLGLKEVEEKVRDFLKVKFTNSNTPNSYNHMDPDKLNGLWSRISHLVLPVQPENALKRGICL
# Chain of Left-right determination factor 2 (Homo sapiens) (O00292 whole entry, looked up): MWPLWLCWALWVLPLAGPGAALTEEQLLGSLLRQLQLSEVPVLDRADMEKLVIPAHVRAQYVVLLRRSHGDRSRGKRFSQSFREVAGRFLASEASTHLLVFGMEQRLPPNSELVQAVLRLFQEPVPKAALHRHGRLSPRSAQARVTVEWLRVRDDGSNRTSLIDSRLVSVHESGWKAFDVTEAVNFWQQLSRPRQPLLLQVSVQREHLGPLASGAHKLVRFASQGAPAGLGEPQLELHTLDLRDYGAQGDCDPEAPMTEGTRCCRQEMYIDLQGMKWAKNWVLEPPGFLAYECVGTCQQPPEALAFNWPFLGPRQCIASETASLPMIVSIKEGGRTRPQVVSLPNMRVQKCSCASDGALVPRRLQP
# Chain of Albumin (Bos taurus) (P02769 whole entry, looked up): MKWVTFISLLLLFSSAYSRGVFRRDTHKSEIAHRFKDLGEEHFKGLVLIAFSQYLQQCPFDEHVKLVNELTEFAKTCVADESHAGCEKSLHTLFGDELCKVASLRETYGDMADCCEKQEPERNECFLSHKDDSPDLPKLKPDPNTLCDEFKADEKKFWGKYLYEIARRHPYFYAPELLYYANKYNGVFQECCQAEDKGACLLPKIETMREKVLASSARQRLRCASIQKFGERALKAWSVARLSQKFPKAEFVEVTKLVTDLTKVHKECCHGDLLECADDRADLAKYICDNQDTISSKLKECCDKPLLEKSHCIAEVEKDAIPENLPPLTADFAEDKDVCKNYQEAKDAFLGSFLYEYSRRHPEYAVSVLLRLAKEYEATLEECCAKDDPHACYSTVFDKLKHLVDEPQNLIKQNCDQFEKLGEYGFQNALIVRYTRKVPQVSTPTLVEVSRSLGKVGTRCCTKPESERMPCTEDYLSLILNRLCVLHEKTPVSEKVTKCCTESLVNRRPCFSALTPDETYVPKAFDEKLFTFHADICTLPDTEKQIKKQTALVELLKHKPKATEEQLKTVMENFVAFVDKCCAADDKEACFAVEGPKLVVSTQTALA
# Chain of Alpha-bungarotoxin (Bungarus multicinctus) (P60615 whole entry, looked up): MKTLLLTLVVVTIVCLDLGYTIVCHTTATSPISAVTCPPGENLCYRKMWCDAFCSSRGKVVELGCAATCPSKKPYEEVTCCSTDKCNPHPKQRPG
SMILES,composite z-score [1],z-score [2],composite z-score [3],composite z-score [4],composite z-score [5],composite z-score [6],composite z-score [7],composite z-score [8],composite z-score [9],composite z-score [10],composite z-score (Albumin (Bos taurus)),composite Z-score [11],composite z-score [12],composite z-score [13],composite z-score [14],composite z-score [15],composite z-score [16],composite z-score (Sam68 (KHDRBS1)),composite z-score [17],composite z-score [18]
CSCC[C@@H]1NC(=O)CC=C[C@@H](C)COC(=O)[C@@H](C)COC1=O,-2.17,0.371,0.294,-1.31,-1.61,-0.197,-0.366,-0.15,0.574,-2.23,-1.1,0.517 (inactive),-0.155,-0.175,-0.762,-1.1,0.145,-0.399,0.683,-2.02
CCN1C(=O)[C@H]2[C@H]3[C@H](O)[C@H](O)CC(=NOCC(C)C)[C@@H]3CC[C@H]2C1=O,1.33,-0.0305,0.32,-0.39,-0.682,-0.096,-0.0709,-0.255,0.317,0.13,0.612,-0.0562 (inactive),0.179,-0.126,0.459,1.1,-0.202,1.3,0.72,0.0131
COc1cccc([C@H]2Oc3ccc(OC)cc3C(=NO[C@H](C)c3cn([C@H](CO)Cc4ccccc4)nn3)[C@@H]2O)c1,-0.995,-1.74,0.323,-1.57,-0.45,-0.175,-0.229,-0.141,0.169,-0.689,-1.28,-0.372 (inactive),-0.208,-0.187,0.406,0.418,0.0672,-0.779,0.08,-2.12
CCN1C(=O)[C@H]2[C@H]3[C@H](O)[C@H](O)CC(=NNC(=O)OCc4ccc(OC)cc4)[C@@H]3CC[C@H]2C1=O,-0.246,-0.193,-0.0843,-0.484,-0.732,-0.261,0.401,-0.272,-0.717,0.374,-0.254,0.0958 (inactive),0.0945,-0.0894,-0.403,-0.42,0.106,-0.362,0.0319,-0.205
CC=CC1=C(CO)C(=O)[C@@H]2O[C@@H]2C1=O,-1.52,-2.28,1.27,-1.58,-1.61,-0.145,-0.304,0.0947,-0.822,0.177,-0.651,0.833 (inactive),-0.109,-0.102,0.298,-0.91,-0.724,-0.533,1.45,-0.579
Cc1cc2c(nc1C)CCCCN2CC(C)ON=C1[C@H]2CCn3c(=O)n(-c4ccccc4)c(=O)n3[C@H]2[C@H](O)[C@@H]2O[C@H]12 (stereo not given in full),-0.0964,-4.63,0.769,-0.895,-1.2,0.0839,0.258,0.0531,0.369,0.473,0.762,-0.343 (inactive),0.0562,-0.117,0.435,0.812,0.0072,0.573,0.373,-0.765
C#CCCCON=C1C[C@@H](O)[C@@H](O)[C@@H]2[C@@H]3C(=O)N(c4ccc(F)cc4F)C(=O)[C@@H]3CC[C@H]12,0.299,0.0534,0.358,-0.353,-0.693,-0.006,-0.0533,-0.21,-0.0188,0.239,0.314,-0.488 (inactive),-0.122,-0.151,0.65,0.887,0.145,1.15,0.392,0.772
CCN1C(=O)[C@H]2[C@H]3[C@H](O)[C@H](O)CC(=NO[C@@H](C)c4cn([C@H](CO)Cc5ccccc5)nn4)[C@@H]3CC[C@H]2C1=O,0.696,-0.262,0.636,0.711,-0.209,-0.0403,-0.206,0.111,-0.117,0.889,0.233,0.299 (inactive),-0.0581,-0.184,0.556,0.875,0.547,1.28,0.399,0.941
CC(C)(C)N1C(=O)[C@H]2[C@H]3[C@H](O)[C@H](O)CC(=O)[C@H]3CC[C@H]2C1=O,0.487,-0.041,0.473,0.133,-0.816,0.0267,-0.186,-0.0996,0.274,0.642,0.472,0.403 (inactive),-0.0581,-0.155,0.0658,0.165,0.206,0.892,0.357,0.673
COCCNC(=O)OCC1CCCC2(CC(OC(=O)NCc3ccc4c(c3)OCO4)CC(CCC(=O)N[C@@H](C)C(=O)OC)O2)O1 (stereo not given in full),0.953,-1.26,0.65,0.332,-0.431,-0.0819,-0.0553,-0.0645,0.376,0.804,0.0746,0.161 (inactive),-0.0164,-0.0666,0.234,0.678,-0.0692,1.3,0.454,1.02
COC(=O)[C@@H]1CC[C@H](C)[C@@H](c2ccc(C)cc2)N1C(=O)c1ccc(C=NO[C@@H]2O[C@H](COC(C)=O)[C@@H](OC(C)=O)[C@H](OC(C)=O)[C@H]2OC(C)=O)cc1,0.918,-0.465,0.368,0.0167,-0.371,-0.124,0.313,-0.0208,0.218,0.884,0.322,0.265 (inactive),-0.217,-0.0596,-0.0477,0.234,0.116,1.05,0.452,1.01
